# Experimental data as given in PubChem BioAssay (Tox21).
# “And” between values parts separate entries of the source, which are not always exact repeats. Equal entries are not always repeated. Records with an inconclusive call do not appear. Where a call stands in place of a potency, no number is given. More than one record can exist for a structure, and the calls need not agree. The source made the active and inactive calls. Calls follow the shape of the full dose curve.
# Target: Acetylcholinesterase (Homo sapiens) (UniProt P22303)
# Sequence (P22303 whole entry, looked up): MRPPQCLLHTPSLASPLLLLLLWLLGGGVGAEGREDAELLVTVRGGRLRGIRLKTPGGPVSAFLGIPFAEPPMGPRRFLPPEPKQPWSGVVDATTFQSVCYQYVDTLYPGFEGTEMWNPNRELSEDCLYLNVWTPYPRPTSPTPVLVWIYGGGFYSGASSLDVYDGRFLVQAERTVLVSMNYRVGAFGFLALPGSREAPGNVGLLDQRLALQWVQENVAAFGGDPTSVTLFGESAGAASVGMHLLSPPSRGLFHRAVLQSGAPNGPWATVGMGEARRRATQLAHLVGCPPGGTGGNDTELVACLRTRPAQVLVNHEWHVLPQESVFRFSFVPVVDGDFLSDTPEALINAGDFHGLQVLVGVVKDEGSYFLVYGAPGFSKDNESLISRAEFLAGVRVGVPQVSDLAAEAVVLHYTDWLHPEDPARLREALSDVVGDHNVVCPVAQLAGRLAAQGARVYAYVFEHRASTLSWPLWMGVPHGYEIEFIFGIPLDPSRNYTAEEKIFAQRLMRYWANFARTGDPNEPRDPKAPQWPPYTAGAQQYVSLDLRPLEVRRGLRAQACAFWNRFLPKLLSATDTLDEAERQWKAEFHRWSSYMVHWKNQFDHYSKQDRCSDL
# Test: Acetylcholinesterase (AChE) small molecule antagonists: colormetric cell-based qHTS assay (AID 1347395); also: nearly all actives have a fitted effect of over 30% in size
# Conditions: SH-SY5Y cells AChE activity, colorimetric (Ellman); series mostly up to 115 µM; activity, negative = inhibition: at the top concentration
# In short: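 Quantitative HTS in attached SH-SY5Y cells: 30 min compound exposure, then 90 min with acetylthiocholine and DTNB at 37 C; colour from thiocholine reports AChE activity.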
# Potency is read from the fitted curve at half-maximal effect.
SMILES,Potency,"activity, negative = inhibition"
CNC(=O)CSP(=S)(OC)OC,inactive,
CCCCOCCOC(C)=O,,1.92% (inactive)
CC(C)(C#N)N=NC(C)(C)C#N,inactive,
O=C(O)c1nn(Cc2ccc(Cl)cc2Cl)c2ccccc12,inactive,
CC1CC(=O)O1 (stereo unspecified),inactive,
C=CC(Cl)CCl (stereo unspecified),inactive,
C=CC(=O)OCC(CC)(COC(=O)C=C)COC(=O)C=C,inactive,
CCCCC(C#N)(Cn1cncn1)c1ccc(Cl)cc1 (stereo unspecified),inactive,
Oc1ccc(Cl)cc1Cl,inactive,
CC(C)(O)C#N,inactive,
O=NN1CCOCC1,inactive,
CCOC(=O)c1ccccc1N,inactive,
COc1ccc(O)c(C(C)(C)C)c1,inactive,
CCNc1nc(Cl)nc(NC(C)(C)C#N)n1,inactive,
Brc1ccc(Br)cc1,inactive,
CCC/C=N/O,inactive,
CCCCOC(=O)COC(=O)c1ccccc1C(=O)OCCCC,inactive,
Nc1ncn[nH]1,inactive,
CC(C)(c1ccccc1)c1ccc(O)c(C(C)(C)c2ccccc2)c1,inactive,

SMILES,Potency,"activity, negative = inhibition"
c1ccc(C2CO2)cc1 (stereo unspecified),inactive,
Clc1ccc(C(Cl)(Cl)Cl)cc1,inactive,
COc1ccc(C=O)cc1OC,inactive,
CCOS(=O)(=O)OCC,5.03 µM (active) and inactive,
ClCC(Cl)CCl,inactive,
O=NN(c1ccccc1)c1ccccc1,inactive,
CCC[CH2][Sn]([Cl])([CH2]CCC)[CH2]CCC,inactive,
Clc1cccc(C(Cl)(Cl)Cl)n1,inactive,
COP(=O)(NC(C)=O)SC (stereo unspecified),inactive,
CSc1nc(NC(C)C)nc(NC(C)C)n1,inactive,
CC(C)COC(=O)c1ccccc1C(=O)OCC(C)C,inactive,
CN(C)c1ccccc1,inactive,
CCOP(=S)(OCC)OP(=S)(OCC)OCC,8.18 µM (active) and 5.03 µM (active),
CCOP(=O)(OCC)OCC,,0.209% (inactive)
[CH3][Sn]([Cl])([Cl])[Cl],inactive,
ClCc1ccccn1,inactive,
CCCCCCCC[N+](C)(CCCCCCCC)CCCCCCCC,,-0.366% (inactive)
CC1(C)C(C(=O)OC(C#N)c2cccc(Oc3ccccc3)c2)C1(C)C (stereo unspecified),inactive,
CCOP(=S)(OCC)SCSC(C)(C)C,inactive,

# Target: Acetylcholinesterase (Homo sapiens) (UniProt P22303)
# Test: Acetylcholinesterase (AChE) small molecule antagonists: enzyme-based qHTS assay (AID 1347397); also: nearly all actives have a fitted effect of over 55% in size
# Conditions: Potency: AChE enzyme activity inhibition; series mostly up to 115 µM; activity change, negative = inhibition: at the top concentration
# In short: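 Tox21 library chemicals are tested in qHTS format against recombinant human AChE. The enzyme, dispensed at 50 mU/mL, sits with compound for 30 min at room temperature. A DTNB–acetylthiocholine cocktail follows, and colour is read after 10 min.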
row,SMILES,Potency
1,CNC(=O)CSP(=S)(OC)OC,inactive
2,CCCCOCCOC(C)=O,inactive
3,CC(C)(C#N)N=NC(C)(C)C#N,inactive
4,O=C(O)c1nn(Cc2ccc(Cl)cc2Cl)c2ccccc12,inactive
5,CC1CC(=O)O1 (stereo unspecified),inactive
6,C=CC(Cl)CCl (stereo unspecified),inactive
7,C=CC(=O)OCC(CC)(COC(=O)C=C)COC(=O)C=C,inactive
8,CCCCC(C#N)(Cn1cncn1)c1ccc(Cl)cc1 (stereo unspecified),inactive
9,Oc1ccc(Cl)cc1Cl,inactive
10,CC(C)(O)C#N,inactive
11,O=NN1CCOCC1,inactive
12,CCOC(=O)c1ccccc1N,inactive
13,COc1ccc(O)c(C(C)(C)C)c1,inactive
14,CCNc1nc(Cl)nc(NC(C)(C)C#N)n1,inactive
15,Brc1ccc(Br)cc1,inactive
16,CCC/C=N/O,34.2 µM (active) and inactive
17,CCCCOC(=O)COC(=O)c1ccccc1C(=O)OCCCC,inactive
18,Nc1ncn[nH]1,inactive
19,CC(C)(c1ccccc1)c1ccc(O)c(C(C)(C)c2ccccc2)c1,inactive

row,SMILES,Potency
1,c1ccc(C2CO2)cc1 (stereo unspecified),inactive
2,Clc1ccc(C(Cl)(Cl)Cl)cc1,inactive
3,COc1ccc(C=O)cc1OC,inactive
4,CCOS(=O)(=O)OCC,inactive
5,ClCC(Cl)CCl,inactive
6,O=NN(c1ccccc1)c1ccccc1,inactive
7,CCC[CH2][Sn]([Cl])([CH2]CCC)[CH2]CCC,inactive
8,Clc1cccc(C(Cl)(Cl)Cl)n1,inactive
9,COP(=O)(NC(C)=O)SC (stereo unspecified),inactive
10,CSc1nc(NC(C)C)nc(NC(C)C)n1,inactive
11,CC(C)COC(=O)c1ccccc1C(=O)OCC(C)C,inactive
12,CN(C)c1ccccc1,inactive
13,CCOP(=S)(OCC)OP(=S)(OCC)OCC,72.9 µM (active) and 79.6 µM (active)
14,CCOP(=O)(OCC)OCC,inactive
15,[CH3][Sn]([Cl])([Cl])[Cl],inactive
16,ClCc1ccccn1,inactive
17,CCCCCCCC[N+](C)(CCCCCCCC)CCCCCCCC,79.5 µM (active) and inactive and 71 µM (active)
18,CC1(C)C(C(=O)OC(C#N)c2cccc(Oc3ccccc3)c2)C1(C)C (stereo unspecified),inactive
19,CCOP(=S)(OCC)SCSC(C)(C)C,inactive
